# Inconclusive results are not listed. Values without a mark were called inactive. Calls follow the shape of the dose curve; as a rule, active = well fitted curve in the direction sought with a large enough effect; inconclusive = small, poorly fitted or top-dose-only effect, or another doubt; inactive = no such curve, though single readings can be large or run the other way.
# Target: Luciferin 4-monooxygenase (Photinus pyralis) (UniProt P08659)
# Assay: miR-21 counterscreen using purified firefly luciferase
# Settings: purified P. pyralis luciferase, luminescence; series mostly up to 57.5 µM; activity change, negative = inhibition: at the top concentration
# Source text: MLPCN Grant: 1 R21 NS059478-01 Assay Provider: Qihong Huang, The Wistar Institute NCGC Assay Overview: MicroRNAs (miRNAs) are endogenously encoded small (~20-25 nucleotides), nonprotein-coding RNAs that are involved in post-transcriptional repression of target messenger RNAs (mRNAs) (Le and Hannon, 2004). Estimated to be involved in the regulation of 30% of all protein-coding mRNAs (Filipowicz et al., 2008), miRNAs play a significant role in many biological processes including cellular differentiation and tissue development (Ghildiyal and Zamore, 2009). […] Compounds active in the miR-21 FLuc assay were clustered using Leadscope and active chemical series were prioritized based on chemical properties, potential for medicinal chemistry optimization, and SAR. Within each chemical series, representative compounds were re-acquired to test for activity in a secondary assay based on the quality of their CRC, efficacy, and potency. This secondary assay to determine if compounds active in the miR-21 FLuc assay were just luciferase inhibitors. Compounds found active in both the miR-21 FLuc and purified FLuc assays are considered as false positives. Keywords: NIH Roadmap, MLPCN, MLSMR, qHTS, miR-21, firefly luciferase, FLuc, miRNA.
# NCGC Assay Protocol Summary: Reagents: 50mM Tris acetate, pH 7.5; 10mM Mg acetate; 10uM D-luciferin (Sigma #L9504); 10uM ATP; 0.01% Tween-20; 0.05% BSA; 10nM P. pyralis luciferase (Sigma #L9506) Control compounds used were two known firefly luciferase inhibitors (compounds (2) and (5) in Auld et al., 2010), and DMSO. Assay Summary: Three microliters containing firefly luciferase substrates in buffer (final concentrations: 50mM Tris acetate, pH 7.5, 10mM Mg acetate, 0.01% Tween-20, 0.05% BSA, 10uM D-luciferin, and 10uM ATP) are dispensed into each well of a Greiner white, solid-bottom 1536-well format plate using a flying reagent dispenser (FRD). These assay plates were then treated with 23nL of compound or DMSO using a Kalypsys pin tool, which allows for delivery of a 6-point interplate titration of each compound to the assay plate (quantitative HTS), with a final compound concentrations ranging from approximately 60 µM to 7pM. One microliter of firefly luciferase in […] Tris-acetate buffer was then delivered by FRD to each well for a final enzyme concentration of 10nM. Luciferase activity was then measured using a ViewLux CCD imager (PerkinElmer), with an average exposure time of 2-30 seconds (2X binning, medium/high gain).
# Chain of Luciferin 4-monooxygenase (Photinus pyralis) (P08659 whole entry, looked up): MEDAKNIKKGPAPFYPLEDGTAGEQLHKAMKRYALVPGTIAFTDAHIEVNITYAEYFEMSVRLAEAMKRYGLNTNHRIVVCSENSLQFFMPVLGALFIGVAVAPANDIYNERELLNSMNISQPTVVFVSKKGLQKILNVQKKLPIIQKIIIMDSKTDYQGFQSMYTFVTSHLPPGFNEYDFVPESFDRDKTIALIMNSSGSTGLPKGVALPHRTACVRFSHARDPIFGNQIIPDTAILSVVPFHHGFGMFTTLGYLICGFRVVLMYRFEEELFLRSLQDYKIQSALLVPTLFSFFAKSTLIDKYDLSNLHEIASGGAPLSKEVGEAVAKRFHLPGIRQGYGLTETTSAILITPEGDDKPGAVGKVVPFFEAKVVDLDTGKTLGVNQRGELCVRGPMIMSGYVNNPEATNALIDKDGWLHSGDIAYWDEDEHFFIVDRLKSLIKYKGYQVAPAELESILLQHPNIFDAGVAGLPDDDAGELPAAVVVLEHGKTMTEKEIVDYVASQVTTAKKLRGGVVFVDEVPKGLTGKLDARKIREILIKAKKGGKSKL
row,Structure (SMILES),"activity change, negative = inhibition"
1,NC(=O)c1ccccc1NC(=O)c1ccc(-c2ccc(Br)cc2)o1,0.577%
2,CCc1nonc1NC(=O)c1oc2ccccc2c1C,-6.73%
3,CCCn1c(=O)c2sccc2n2c(CCCC(=O)Nc3ccc(Oc4ccc(Cl)cc4)cc3)nnc12,-2.62%
4,COc1cc(-c2nc3cnccn3c2Nc2ccc(C(C)C)cc2)ccc1O,-1.34%
5,CCCCN1C(C(=O)c2ccccc2)=C(OC(C)=O)c2ccccc2S1(=O)=O,-17%
6,CCC(=O)n1nc(-c2cccnc2)nc1NCc1ccc(F)cc1,-1.65%
7,COc1ccccc1NC(=O)CSc1nnc(-c2ccccn2)o1,3.59%
8,O=C(CSc1nnc(-c2ccc(C(F)(F)F)cn2)o1)Nc1cccc(Cl)c1,-0.604%
9,COc1ccc(Nc2cc(C(=O)NCCCN3CCN(c4ccc(OC)cc4)CC3)c3ccccc3n2)cc1,-6.17%
10,Cc1ccc(-c2nsc(SCC(=O)Nc3ccc4c(c3)OCO4)n2)cc1,-19.4%
11,COc1cccc(NC(=O)CSc2nnc(-c3cccs3)o2)c1,-3.97%
12,COc1ccccc1CNC(=O)CCC1N=C2c3ccccc3N=C(SCc3cccc(Cl)c3)N2C1=O (stereo not given),-1.95%
13,COc1cccc(-n2nnc(-c3nc(-c4cccs4)no3)c2N)c1,-9.44%
14,Cc1ccc(CNc2nc3nc(C)c(Cl)c(C)n3n2)cc1,-5.45%
15,Cc1cccc(-n2nnc(-c3nc(-c4cccs4)no3)c2N)c1C,2.43%
16,Cc1cc(C)cc(NC(=O)CSc2nnc(-c3ccccc3C)o2)c1,-8.21%
17,COc1ccccc1Nc1nn2c(=O)c3ccc(C(=O)NCCc4ccccc4)cc3nc2s1,-1.8%
18,Cc1cc(C)cc(NC(=O)CSc2nnc(CNC(=O)c3ccco3)o2)c1,3.89%
19,O=C(CSc1nnc(-c2ccc(Cl)cc2)o1)Nc1ccc(F)cc1,-3.58%
20,Cc1ccc(-c2nc3cnccn3c2Nc2ccccc2)o1,-19.4%

row,Structure (SMILES),"activity change, negative = inhibition"
1,Cc1ccccc1Nc1nc(N)nc(CN(C)c2ccccc2)n1,0.346%
2,CCS(=O)(=O)c1ncc(Cl)c(C(=O)N2CCN(c3cccc(Cl)c3)CC2)n1,-13.3%
3,CCS(=O)(=O)c1ncc(Cl)c(C(=O)N(Cc2ccccc2)c2ccc(OC)cc2)n1,-13.7%
4,COc1ccc(OCC(=O)Nc2cc(-c3nc4ccccc4s3)ccc2C)cc1,-18.9%
5,Cc1cc(Nc2cccc(C(F)(F)F)c2)nc2ccc(NC(=O)c3cccnc3)cc12,1.05%
6,CCCCOc1ccccc1CC1C(=O)Nc2ccc(Br)cc21 (stereo not given),-3.67%
7,Cc1ccc(NC(=O)Cn2nnc(-c3nc(-c4ccc(Cl)cc4)no3)c2N)cc1C,1.35%
8,Cc1ccc(-n2nnc(-c3nsc(NC(=O)c4ccccc4)n3)c2C)cc1,-7.45%
9,CN(C)c1ccc(CNc2nc(-c3ccco3)nn2S(C)(=O)=O)cc1,1.82%
10,C/C(=N\NC(=O)c1ccncc1)c1ccc(NC(=O)c2ccc(Cl)cc2)cc1,-10.4%
11,CC(C)(C)c1ccc(NC(=O)CSc2nnc(-c3n[nH]c4ccccc34)o2)cc1,-19.9%
12,COc1ccc(OCC(=O)Nc2ccc(-c3nc4cc(C)c(C)cc4o3)cc2)cc1,-0.217%
13,CCS(=O)(=O)n1nc(-c2ccccc2)nc1NCc1ccco1,-1.7%
14,Cc1cc(C)n2c(SCc3ccccc3Cl)nnc2n1,-9.49%
15,Cc1cccc(-n2nnc(-c3nc(-c4cccs4)no3)c2N)c1,-6.42%
16,Cc1ccc(Nc2ncnc(N)n2)cc1C,-17.6%
17,COc1ccccc1Nc1nn2c(=O)c3ccc(C(=O)NCc4cccs4)cc3nc2s1,-3.28%
18,Cc1ccccc1OCCn1cnc2c(N)ncnc21,-2.86%
19,Cc1ccc(C(=O)Nc2ccc3c(c2)N(C)C(=O)c2ccccc2S3)cc1,-1.26%
20,Cc1c(-c2nnc(SCC(=O)Nc3ccccc3F)o2)nnn1-c1ccc(F)cc1,-20%
